Laboratory results taken from PubChem BioAssay AID1159580 (chemical genetic matrix, 2015).
The whole screen tested about 5,500 compounds, of which about 2,000 (36%) were called active. Roughly 18% stayed inconclusive and do not appear here. Cut-off read from the data, not from the text of the source: active = normalized growth mostly below about 0.91 (no sharp cut-off); inconclusive = no clear call, values can overlap the other calls; inactive = mostly above about 0.92. This is one part of the list.

Assay: chemical genetic growth profiling, strain panel (AID 1159580);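 note: tested at 20 µM; growth read once vehicle control cultures reached saturation at 30 °C; 1 = growth at the plate median or of vehicle wells; lower values mean less growth of the strain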
Settings: growth OD

Measured: normalized growth

C[C@@H]1CC[C@H]2[C@@H](C)C(O)O[C@@H]3O[C@@]4(C)CC[C@@H]1[C@]32OO4 (some centres not stated)
inactive: S. cerevisiae deletion strains, locus YMR307W, strain GAS1, stronger effect = lower value 0.661 | S. cerevisiae deletion strains, locus YOL012C, strain htz1 0.255
active: S. cerevisiae deletion strains, locus YJR075W, strain HOC1, stronger effect = lower value 0.166 | S. cerevisiae deletion strains, locus YKL009W, strain mrt4, stronger effect = lower value 0.649 | S. cerevisiae deletion strains, locus YKL068W, stronger effect = lower value 0.775 | S. cerevisiae deletion strains, locus YKL085W, strain MDH1 (second series), stronger effect = lower value 0.363 | S. cerevisiae deletion strains, locus YKL085W, strain MDH1, stronger effect = lower value 0.363 | S. cerevisiae deletion strains, locus YKL160W, strain elf1, stronger effect = lower value 0.336 | S. cerevisiae deletion strains, locus YKL190W, strain CNB1, stronger effect = lower value 0.231 | S. cerevisiae deletion strains, locus YKR001C, strain vps1, stronger effect = lower value 0.587 | S. cerevisiae deletion strains, locus YKR026C, strain gcn3, stronger effect = lower value 0.407 | S. cerevisiae deletion strains, locus YKR091W, strain srl3, stronger effect = lower value 0.329 | S. cerevisiae deletion strains, locus YLL001W, strain dnm1, stronger effect = lower value 0.233 | S. cerevisiae deletion strains, locus YLL026W, stronger effect = lower value 0.243 | S. cerevisiae deletion strains, locus YLL041C, strain sdh2, stronger effect = lower value 0.3 | S. cerevisiae deletion strains, locus YLR027C, strain aat2, stronger effect = lower value 0.261 | S. cerevisiae deletion strains, locus YLR039C, strain RIC1, stronger effect = lower value 0.33 | S. cerevisiae deletion strains, locus YLR058C, strain SHM2, stronger effect = lower value 0.403 | S. cerevisiae deletion strains, locus YLR102C, strain apc9, stronger effect = lower value 0.419 | S. cerevisiae deletion strains, locus YLR113W, strain HOG1, stronger effect = lower value 0.323 | S. cerevisiae deletion strains, locus YLR221C, strain rsa3, stronger effect = lower value 0.204 | S. cerevisiae deletion strains, locus YLR258W, strain gsy2, stronger effect = lower value 0.279 | S. cerevisiae deletion strains, locus YLR262C, strain YPT6 (second series), stronger effect = lower value 0.322 | S. cerevisiae deletion strains, locus YLR262C, strain YPT6, stronger effect = lower value 0.486 | S. cerevisiae deletion strains, locus YLR268W, strain sec22, stronger effect = lower value 0.248 | S. cerevisiae deletion strains, locus YLR320W, strain mms22, stronger effect = lower value 0.236 | S. cerevisiae deletion strains, locus YLR330W, strain CHS5, stronger effect = lower value 0.307 | S. cerevisiae deletion strains, locus YLR342W, strain FKS1 (second series), stronger effect = lower value 0.483 | S. cerevisiae deletion strains, locus YLR342W, strain FKS1, stronger effect = lower value 0.563 | S. cerevisiae deletion strains, locus YLR357W, strain rsc2, stronger effect = lower value 0.358 | S. cerevisiae deletion strains, locus YLR370C, strain arc18, stronger effect = lower value 0.384 | S. cerevisiae deletion strains, locus YLR371W, strain rom2, stronger effect = lower value 0.528 | S. cerevisiae deletion strains, locus YLR384C, strain iki3, stronger effect = lower value 0.771 | S. cerevisiae deletion strains, locus YLR418C, strain cdc73, stronger effect = lower value 0.254 | S. cerevisiae deletion strains, locus YML016C, strain PPZ1, stronger effect = lower value 0.214 | S. cerevisiae deletion strains, locus YML032C, strain rad52, stronger effect = lower value 0.367 | S. cerevisiae deletion strains, locus YML120C, strain ndi1, stronger effect = lower value 0.29 | S. cerevisiae deletion strains, locus YML124C, strain tub3, stronger effect = lower value 0.421 | S. cerevisiae deletion strains, locus YMR058W, strain fet3, stronger effect = lower value 0.361 | S. cerevisiae deletion strains, locus YMR078C, strain ctf18, stronger effect = lower value 0.401 | S. cerevisiae deletion strains, locus YMR125W, strain sto1, stronger effect = lower value 0.462 | S. cerevisiae deletion strains, locus YMR129W, stronger effect = lower value 0.266 | S. cerevisiae deletion strains, locus YMR205C, strain PFK2, stronger effect = lower value 0.366 | S. cerevisiae deletion strains, locus YMR223W, strain ubp8, stronger effect = lower value 0.31 | S. cerevisiae deletion strains, locus YMR231W, strain pep5, stronger effect = lower value 0.84 | S. cerevisiae deletion strains, locus YMR263W, strain SAP30, stronger effect = lower value 0.47 | S. cerevisiae deletion strains, locus YNL067W, strain RPL9B, stronger effect = lower value 0.288 | S. cerevisiae deletion strains, locus YNL071W, strain lat1, stronger effect = lower value 0.167 | S. cerevisiae deletion strains, locus YNL128W, strain TEP1, stronger effect = lower value 0.167 | S. cerevisiae deletion strains, locus YNL153C, strain GIM3, stronger effect = lower value 0.285 | S. cerevisiae deletion strains, locus YNL183C, strain NPR1, stronger effect = lower value 0.266 | S. cerevisiae deletion strains, locus YNL209W, strain ssb2, stronger effect = lower value 0.195 | S. cerevisiae deletion strains, locus YNL233W, strain BNI4, stronger effect = lower value 0.292 | S. cerevisiae deletion strains, locus YNL248C, strain rpa49, stronger effect = lower value 0.384 | S. cerevisiae deletion strains, locus YNL250W, strain rad50, stronger effect = lower value 0.508 | S. cerevisiae deletion strains, locus YNL271C, strain bni1, stronger effect = lower value 0.505 | S. cerevisiae deletion strains, locus YNL298W, strain CLA4, stronger effect = lower value 0.298 | S. cerevisiae deletion strains, locus YNL307C, strain MCK1, stronger effect = lower value 0.125 | S. cerevisiae deletion strains, locus YNL322C, strain KRE1 (second series), stronger effect = lower value 0.493 | S. cerevisiae deletion strains, locus YNL322C, strain KRE1, stronger effect = lower value 0.349 | S. cerevisiae deletion strains, locus YNR049C, strain mso1, stronger effect = lower value 0.412 | S. cerevisiae deletion strains, locus YNR052C, strain pop2, stronger effect = lower value 0.788 | S. cerevisiae deletion strains, locus YOL006C, strain TOP1, stronger effect = lower value 0.16 | S. cerevisiae deletion strains, locus YOL147C, strain pex11, stronger effect = lower value 0.256 | S. cerevisiae deletion strains, locus YOR001W, strain rrp6, stronger effect = lower value 0.287 | S. cerevisiae deletion strains, locus YOR061W, strain CKA2, stronger effect = lower value 0.475 | S. cerevisiae deletion strains, locus YOR069W, strain VPS5, stronger effect = lower value 0.564 | S. cerevisiae deletion strains, locus YOR070C, strain gyp1, stronger effect = lower value 0.277 | S. cerevisiae deletion strains, locus YOR080W, strain dia2, stronger effect = lower value 0.431 | S. cerevisiae deletion strains, locus YOR083W, strain WHI5, stronger effect = lower value 0.3 | S. cerevisiae deletion strains, locus YOR106W, strain vam3, stronger effect = lower value 0.288 | S. cerevisiae deletion strains, locus YOR136W, strain idh2, stronger effect = lower value 0.321 | S. cerevisiae deletion strains, locus YOR144C, strain elg1, stronger effect = lower value 0.449 | S. cerevisiae deletion strains, locus YOR184W, strain ser1, stronger effect = lower value 0.131 | S. cerevisiae deletion strains, locus YOR231W, strain MKK1, stronger effect = lower value 0.37 | S. cerevisiae deletion strains, locus YOR265W, strain rbl2, stronger effect = lower value 0.327 | S. cerevisiae deletion strains, locus YOR270C, strain vph1, stronger effect = lower value 0.187 | S. cerevisiae deletion strains, locus YOR290C, strain snf2, stronger effect = lower value 0.302 | S. cerevisiae deletion strains, locus YOR316C, strain cot1, stronger effect = lower value 0.433 | S. cerevisiae deletion strains, locus YPL051W, strain arl3, stronger effect = lower value 0.374 | S. cerevisiae deletion strains, locus YPL055C, strain LGE1, stronger effect = lower value 0.331 | S. cerevisiae deletion strains, locus YPL078C, strain atp4, stronger effect = lower value 0.248 | S. cerevisiae deletion strains, locus YPL106C, strain sse1, stronger effect = lower value 0.263 | S. cerevisiae deletion strains, locus YPL240C, strain hsp82, stronger effect = lower value 0.313 | S. cerevisiae deletion strains, locus YPL241C, strain CIN2, stronger effect = lower value 0.323 | S. cerevisiae deletion strains, locus YPL256C, strain CLN2, stronger effect = lower value 0.419 | S. cerevisiae deletion strains, locus YPR119W, strain clb2, stronger effect = lower value 0.424 | S. cerevisiae deletion strains, locus YPR141C, strain kar3, stronger effect = lower value 0.494 | S. cerevisiae deletion strains, locus YPR163C, strain tif3, stronger effect = lower value 0.314 | S. cerevisiae deletion strains, locus YPR167C, strain met16, stronger effect = lower value 0.386 | S. cerevisiae deletion strains, strain wtn01, stronger effect = lower value 0.249 | S. cerevisiae strains, strain wild type, stronger effect = lower value 0.27
